PubChem BioAssay (Tox21)
Unmarked numbers belong to inactive results. Records with an inconclusive call do not appear. Entries that show only a call come without a potency. Active and inactive are the calls of the source. Unless noted, calls come from the whole dose curve.

Columns and labels:
[1] = qHTS assay to identify small molecule antagonists of the estrogen receptor beta (ER-beta) signaling pathway - cell viability counter screen (AID 1259382; active = well fitted curve in the direction sought with a large enough effect in the repeat runs; an effect the other way counts as inactive or inconclusive; note: series mostly up to about 92 µM; nearly all actives have a fitted effect of over 55% in size)
In short: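 Agonist-stimulated (1nM E2) ER-beta-UAS-bla HEK293T cells are incubated with library compounds for 16 hr at 37C. Cell viability is then assessed in the reporter-assay wells by adding CellTiter-Glo and reading luminescence after 30 min.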

[2] = target: Estrogen receptor (Homo sapiens) (UniProt P03372); experiment: qHTS assay to identify small molecule agonists of the estrogen receptor alpha (ER-alpha) signaling pathway in the presence of an antagonist (AID 1259383); note: top concentration of the series differs between compounds; nearly all actives have a fitted effect of over 15% in size
In short: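 Using VM7Luc4E2 cells seeded 24hr before treatment, antagonist ICI-182,780 (10.0nM final) was added, followed by compounds at 15 concentrations. Plates incubated 22hr; ONE-Glo luminescence quantified reporter activity.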

[3] = qHTS assay to identify small molecule agonists or antagonists of the thyroid stimulating hormone receptor (TSHR) signaling pathway - wild type cell line counter screen (AID 1259384)
In short: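 Wild-type HEK293 cells were plated 18 h at 37 C/5% CO2, pin-dosed with compound plus Ro20-1724 medium, held 30 min at room temperature, then given cAMP-d2 and anti-cAMP-cryptate; fluorescence was read after 1 h. Fifteen concentrations, triplicate.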

[4] = target: Thyrotropin receptor (Homo sapiens) (UniProt P16473); experiment: qHTS assay to identify small molecule antagonists of the thyroid stimulating hormone receptor (TSHR) signaling pathway (AID 1259385); note: nearly all actives have a fitted effect of over 20% in size
In short: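 TSHR-HEK293 cells were plated and held 18 h at 37C/5% CO2, then given compound plus Ro20-1724 and stimulated with TSH at 1.5 ng/mL final. After 30 min at room temperature, cAMP was detected with cAMP-d2/anti-cAMP-cryptate (1 h) by fluorescence.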

[5] = qHTS assay to identify small molecule agonists of the estrogen receptor alpha (ER-alpha) signaling pathway in the presence of an antagonist - cell viability counter screen (AID 1259386; active = well fitted curve in the direction sought with a large enough effect in the repeat runs; an effect the other way counts as inactive or inconclusive;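 note: cells exposed to compounds for 22 h at 37 °C before the viability read; nearly all actives have a fitted effect of over 30% in size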; note: potency is the fitted concentration of half-maximal effect)
In short: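 ICI-182,780 at 10.0nM final accompanies the compound titration (15 concentrations, 22hr, 37C) on VM7Luc4E2 cells. The CellTiter-Fluor fluorescence readout runs in the same wells as the luciferase assay.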

[6] = target: Progesterone receptor (Homo sapiens) (UniProt P06401); experiment: qHTS assay to identify small molecule antagonists of the progesterone receptor (PR) signaling pathway (AID 1346795; active = well fitted inhibition curve with a large enough effect in the signal ratio in the repeat runs, not every such curve was filed as active; the % refers to the signal ratio)
In short: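 PR-UAS-bla HEK293T cells with beta-lactamase reporter under UAS control, in 2% charcoal-stripped FBS, treated with compounds plus 1 nM promegestone (R5020, final) for 16 hr at 37C. Read-out: FRET beta-lactamase substrate fluorescence after 2 hr at room temperature.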

[7] = qHTS assay to identify small molecule antagonists of the progesterone receptor (PR) signaling pathway - cell viability counter screen (AID 1346798; active = well fitted curve in the direction sought with a large enough effect in the repeat runs; an effect the other way counts as inactive or inconclusive; note: series mostly up to about 92 µM; nearly all actives have a fitted effect of over 50% in size)
In short: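 PR-UAS-bla HEK293T cells, 3,000/well in 2% charcoal-stripped FBS medium, dosed with compounds plus R5020 agonist and incubated 16 h at 37C. Viability then measured in the same wells by CellTiter-Glo luminescence after 30 min at RT.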

[8] = qHTS assay to identify small molecule agonists of the progesterone receptor (PR) signaling pathway - cell viability counter screen (AID 1346799); note: nearly all actives have a fitted effect of over 45% in size
In short: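 Counter screen in the PR-UAS-bla HEK293T wells (2% charcoal-stripped FBS, 16 h compound exposure at 37 C) after the bla read. CellTiter-Glo added, 30 min at room temperature, luminescence read as cell viability.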

[9] = qHTS assay to identify small molecule antagonists of the TGF-beta/Smad signaling pathway - cell viability counter screen (AID 1346824; active = well fitted curve in the direction sought with a large enough effect in the repeat runs; an effect the other way counts as inactive or inconclusive; note: nearly all actives have a fitted effect of over 50% in size)
In short: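 SBE-bla HEK 293T cells were plated overnight at 37 C, then given compounds in DMSO plus TGF-beta1 (added as 0.25 ng/mL solution) for 5 hr. After the bla read, CellTiter-Glo was added to the same wells and luminescence read after 30 min at room temperature.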

[10] = target: Progesterone receptor (Homo sapiens) (UniProt P06401); experiment: qHTS assay to identify small molecule agonists of the progesterone receptor (PR) signaling pathway (AID 1346784); note: nearly all actives have a fitted effect of over 30% in size
In short: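 PR-UAS-bla HEK 293T cells (beta-lactamase reporter under UAS) in 2% charcoal-stripped FBS, dosed with 23 nL compound after 6 hr, incubated 16hr at 37C. LiveBLAzer B/G FRET substrate added, fluorescence read after 2 hours.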

Sequence of Thyrotropin receptor (Homo sapiens) (P16473 whole entry, looked up): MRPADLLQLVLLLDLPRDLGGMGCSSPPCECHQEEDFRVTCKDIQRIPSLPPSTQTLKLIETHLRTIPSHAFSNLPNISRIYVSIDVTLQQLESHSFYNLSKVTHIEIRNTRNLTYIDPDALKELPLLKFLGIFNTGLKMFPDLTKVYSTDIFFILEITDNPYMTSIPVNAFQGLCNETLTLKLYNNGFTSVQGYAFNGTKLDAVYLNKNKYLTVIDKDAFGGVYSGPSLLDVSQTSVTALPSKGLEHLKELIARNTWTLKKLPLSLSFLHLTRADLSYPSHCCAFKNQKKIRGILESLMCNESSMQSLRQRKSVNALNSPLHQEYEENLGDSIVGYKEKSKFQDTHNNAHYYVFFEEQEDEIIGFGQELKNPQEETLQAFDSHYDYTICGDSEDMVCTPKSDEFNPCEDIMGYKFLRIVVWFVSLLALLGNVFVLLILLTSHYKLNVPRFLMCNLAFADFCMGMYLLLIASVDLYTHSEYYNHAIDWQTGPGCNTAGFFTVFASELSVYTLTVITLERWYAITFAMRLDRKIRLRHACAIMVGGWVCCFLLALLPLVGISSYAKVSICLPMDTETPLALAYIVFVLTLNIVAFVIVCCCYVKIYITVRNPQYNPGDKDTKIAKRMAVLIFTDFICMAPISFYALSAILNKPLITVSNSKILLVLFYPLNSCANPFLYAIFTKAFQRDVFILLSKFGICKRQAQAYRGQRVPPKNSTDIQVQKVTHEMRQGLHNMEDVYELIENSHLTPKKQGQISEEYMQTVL
Sequence of Estrogen receptor (Homo sapiens) (P03372 whole entry, looked up): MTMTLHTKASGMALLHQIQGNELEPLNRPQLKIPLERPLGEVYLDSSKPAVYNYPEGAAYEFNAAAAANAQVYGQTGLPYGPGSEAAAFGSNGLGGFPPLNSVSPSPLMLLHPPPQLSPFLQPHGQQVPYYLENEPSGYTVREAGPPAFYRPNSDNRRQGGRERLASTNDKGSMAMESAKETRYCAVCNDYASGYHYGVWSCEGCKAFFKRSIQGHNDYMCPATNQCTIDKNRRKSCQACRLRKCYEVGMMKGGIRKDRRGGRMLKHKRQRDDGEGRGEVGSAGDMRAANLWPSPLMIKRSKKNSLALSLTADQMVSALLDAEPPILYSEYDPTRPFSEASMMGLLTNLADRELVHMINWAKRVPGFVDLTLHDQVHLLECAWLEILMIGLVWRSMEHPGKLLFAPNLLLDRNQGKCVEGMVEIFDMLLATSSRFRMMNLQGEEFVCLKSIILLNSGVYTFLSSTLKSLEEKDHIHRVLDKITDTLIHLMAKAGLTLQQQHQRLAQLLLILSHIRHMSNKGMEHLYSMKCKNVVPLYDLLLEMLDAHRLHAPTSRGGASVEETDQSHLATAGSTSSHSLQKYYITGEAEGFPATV
Sequence of Progesterone receptor (Homo sapiens) (P06401 whole entry, looked up): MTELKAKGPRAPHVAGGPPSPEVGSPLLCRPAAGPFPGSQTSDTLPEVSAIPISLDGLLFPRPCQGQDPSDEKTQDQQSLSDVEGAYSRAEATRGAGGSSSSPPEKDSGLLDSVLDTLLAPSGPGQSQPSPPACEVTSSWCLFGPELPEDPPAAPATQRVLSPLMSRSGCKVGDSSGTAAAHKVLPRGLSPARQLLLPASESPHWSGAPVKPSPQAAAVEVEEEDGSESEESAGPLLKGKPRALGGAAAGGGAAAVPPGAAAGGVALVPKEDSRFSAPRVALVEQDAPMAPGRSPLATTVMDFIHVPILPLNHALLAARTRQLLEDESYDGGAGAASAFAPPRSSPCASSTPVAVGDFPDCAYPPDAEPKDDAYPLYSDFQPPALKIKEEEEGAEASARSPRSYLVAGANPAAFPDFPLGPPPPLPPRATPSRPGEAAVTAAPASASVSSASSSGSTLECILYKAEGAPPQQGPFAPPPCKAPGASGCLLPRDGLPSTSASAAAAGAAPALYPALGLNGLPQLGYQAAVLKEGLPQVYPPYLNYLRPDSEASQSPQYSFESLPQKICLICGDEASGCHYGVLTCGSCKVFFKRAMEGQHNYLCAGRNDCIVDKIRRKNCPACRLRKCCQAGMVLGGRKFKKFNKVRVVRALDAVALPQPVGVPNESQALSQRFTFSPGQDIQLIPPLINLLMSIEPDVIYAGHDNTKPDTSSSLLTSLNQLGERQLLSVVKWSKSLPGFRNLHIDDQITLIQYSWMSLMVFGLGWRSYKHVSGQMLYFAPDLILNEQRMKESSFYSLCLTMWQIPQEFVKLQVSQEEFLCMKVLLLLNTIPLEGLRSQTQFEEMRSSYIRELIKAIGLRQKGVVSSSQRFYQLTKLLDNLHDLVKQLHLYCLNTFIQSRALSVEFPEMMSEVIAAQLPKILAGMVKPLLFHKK

| SMILES | outcome [1] | outcome [2] | outcome [3] | outcome [4] | Potency [5] | Potency [6] | Potency [7] | Potency [8] | outcome [9] | Potency [10] |
| --- | --- | --- | --- | --- | --- | --- | --- | --- | --- | --- |
| O=C(/C=C/c1ccccc1)NCCO | inactive | inactive | inactive | inactive | inactive | inactive | inactive | inactive | inactive |  |
| COc1cc([N+](=O)[O-])ccc1N | inactive | inactive | inactive | inactive | 38.6 µM (active) |  | inactive | inactive | inactive | inactive |
| Cc1cccc(C(=O)O)c1[N+](=O)[O-] | inactive | inactive | inactive | inactive | inactive | inactive | inactive | inactive | inactive | inactive |
| CC(Cl)COP(=O)(OCC(C)Cl)OCC(C)Cl (centres undefined) | inactive | inactive | inactive | inactive | inactive |  | inactive |  | inactive | inactive |
| NC(=O)NC(=O)Cc1ccccc1 | inactive | inactive | inactive | inactive | inactive | inactive | inactive | inactive | inactive | inactive |
| C=CCOc1c(Br)cc(C(C)(C)c2cc(Br)c(OCC=C)c(Br)c2)cc1Br | inactive | inactive | inactive | inactive | inactive | inactive |  |  | inactive | inactive |
